This is a sample that favours compounds with a hit; in the whole collection about 3.6% have one here.
mHTT-CaM PPI inh: mutant huntingtin-calmodulin interaction inhibitors – biochemical, AlphaScreen, primary screen; AlphaScreen His-mHTT/GST-CaM binding, luminescence; 190,000 compounds, 3.6% hits; inhibition, % at 15 µM; P42858;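 note: 0% = both proteins with DMSO and 100% = one protein alone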
Pf apPOL inh: Pf-apPOL inhibitors, biochemical, fluorescence | AID 1794808, 2022 | 210,000 compounds, 0.25% hits | Recombinant Pf-apPOL, molecular beacon fluorescence, 1.5 h | inhibition, % at 10 µM
* hit, by the source's call. Cut-off read from the data, not from the text of the source: active = inhibition above about 50%; inactive = the rest.

COc1ccc(C2=NN(C(=O)CCC(=O)O)C(c3ccc(Br)cc3)C2)cc1 (stereo unspecified) was read as mHTT-CaM PPI inh 15.0 and Pf apPOL inh 6.2.
Screening CC(C)NC(=O)c1ccc2c(c1)N(S(C)(=O)=O)CC2 returned mHTT-CaM PPI inh -8.4 and Pf apPOL inh 4.0.
COc1ccc(OC)c(N2CCN(Cc3ccc(F)cc3)C(C)C2=O)c1 (stereo unspecified) was read as mHTT-CaM PPI inh 73.8* and Pf apPOL inh 4.0.
`OCC(CO)(CO)NCC(O)Cn1c2ccccc2c2ccccc21` (stereo unspecified) gave mHTT-CaM PPI inh 2.4 and Pf apPOL inh 3.7.
CCC(C)NC(=O)N1CCN(Cc2nc3cccnc3n2-c2cccc(F)c2)CC1 (stereo unspecified) was read as mHTT-CaM PPI inh -7.6 and Pf apPOL inh 6.3.
For O=C(NCc1ccccc1Cl)C1CCCN(C(=O)c2cccc(C(F)(F)F)c2)C1 (stereo unspecified) the results were mHTT-CaM PPI inh 23.9 and Pf apPOL inh 6.2.
COc1ccccc1NC(=O)C1=C(C)Nc2nc3ccccc3n2C1c1cccnc1 (stereo unspecified) was read as mHTT-CaM PPI inh 5.0 and Pf apPOL inh -3.1.
Cc1cccc(C)c1NC(=O)CN1CCC2(CC1)N=C(c1ccc(F)cc1)C(=O)N2 was read as mHTT-CaM PPI inh 7.7 and Pf apPOL inh -2.3.
Screening O=C(CSc1nc2[nH]ncc2c(=O)n1-c1ccc(F)c(Cl)c1)Nc1ccccc1F returned mHTT-CaM PPI inh 17.0 and Pf apPOL inh -4.7.
Screening O=[N+]([O-])c1ccc2nc(-c3ccccc3)[nH]c2c1 returned mHTT-CaM PPI inh 11.0 and Pf apPOL inh 30.9.
For Cn1ccc2c(N(c3ccccc3)C3CCCCC3)cc3c(c21)C1CCC3O1 (stereo unspecified) the results were mHTT-CaM PPI inh 23.5 and Pf apPOL inh -4.8.
For O=C(CCCCCN1C(=O)c2cccc([N+](=O)[O-])c2C1=O)Nc1ccc(Cl)cc1 the results were mHTT-CaM PPI inh 17.0 and Pf apPOL inh -2.6.
O=[N+]([O-])c1ccc(NN=C2CCCCCC2c2ccccc2)c([N+](=O)[O-])c1 (stereo unspecified) was read as Pf apPOL inh -2.9.
COc1ccc(C)cc1NC(=O)C1C2C=CC(C2)C1C(=O)O (stereo unspecified) was read as mHTT-CaM PPI inh 1.4 and Pf apPOL inh -3.7.
For COCCn1c(C(C)(C)O)nc2ccccc21 the results were mHTT-CaM PPI inh -4.2 and Pf apPOL inh -15.0.
Cc1c(NC(=O)c2ncn[nH]2)cccc1-c1nc2ccccc2s1 was read as mHTT-CaM PPI inh 51.0* and Pf apPOL inh -8.4.
For COc1ccc(C(=O)Nc2ccccc2C(=O)Nc2ccccc2C(=O)O)cc1 the results were mHTT-CaM PPI inh 84.2* and Pf apPOL inh -6.7.
For CCOC(=O)C1CCCCN1S(=O)(=O)c1ccc2[nH]c3c(c2c1)CCCC3 (stereo unspecified) the results were mHTT-CaM PPI inh 62.3* and Pf apPOL inh 4.0.
For COc1cc(C(Nc2cc(C)ccn2)c2ccc3cccnc3c2O)ccc1O (stereo unspecified) the results were mHTT-CaM PPI inh 100.0* and Pf apPOL inh 1.5.
Screening Cc1ccc(C)c(Cc2c(C)nc3c(C(=O)O)c[nH]n3c2=O)c1 returned mHTT-CaM PPI inh 3.0 and Pf apPOL inh 28.5.
COc1ccc(Cl)cc1NC(=O)c1c(NCc2cccnc2)sc2c1CCC2 was read as mHTT-CaM PPI inh 93.0* and Pf apPOL inh -15.9.
Cc1ccc2nc(N3CCC(C(=O)NCc4ccccc4Cl)CC3)[nH]c2c1 was read as mHTT-CaM PPI inh -4.0 and Pf apPOL inh -16.8.
Screening Cc1csc(NC(=O)c2cnc3sccn3c2=O)n1 returned mHTT-CaM PPI inh -11.9 and Pf apPOL inh -0.6.
Screening CC1=C(C)C(=NS(=O)(=O)c2ccccc2)C=CC1=O returned mHTT-CaM PPI inh 37.0 and Pf apPOL inh 1.0.
For COc1cc(C(=O)Nc2ccc(-c3nc4cc(Cl)ccc4o3)cc2)cc(OC)c1OC the results were mHTT-CaM PPI inh -2.2 and Pf apPOL inh -2.3.
`Cc1ccc(-c2ccc(C=O)o2)c([N+](=O)[O-])c1` gave mHTT-CaM PPI inh 39.1 and Pf apPOL inh -55.0.
For CN(C)c1ccc(NC(=O)c2ccc(N(C)C)cc2)cc1 the results were mHTT-CaM PPI inh 72.2* and Pf apPOL inh -2.7.
Screening CC(CCC(=O)N=Nc1c(O)[nH]c2ccc(Cl)cc12)C1CCC2C3C(O)CC4CC(O)CCC4(C)C3CCC12C (stereo unspecified) returned mHTT-CaM PPI inh 43.2 and Pf apPOL inh 0.9.
For Cc1ccccc1NC(=O)c1ccc(-c2cccc(F)c2)nc1 the results were mHTT-CaM PPI inh -1.0 and Pf apPOL inh 8.3.
`CC(=O)Oc1ccc(C(=O)Nc2cc(Cl)ccc2OC(C)=O)cc1` gave mHTT-CaM PPI inh 68.8* and Pf apPOL inh -0.6.
Nc1ccc(C2Nc3ccccc3C3C=CCC32)cc1 (stereo unspecified) was read as mHTT-CaM PPI inh 85.3* and Pf apPOL inh -11.1.
CC1=C(C#N)C(c2cccs2)C(C#N)=C(C)N1 was read as Pf apPOL inh 26.2.
For O=C1CCC(c2nc(-c3cccs3)no2)N1Cc1ccccc1 (stereo unspecified) the results were mHTT-CaM PPI inh -12.7 and Pf apPOL inh -9.7.
Cc1cc(C)c2nc(C)cc(Nc3ccc(C(=O)O)cc3)c2c1 was read as mHTT-CaM PPI inh 3.3 and Pf apPOL inh -14.0.
`O=C1c2ccccc2C(=O)c2c1c(C(=O)OCc1ccccc1)c1ccccn21` gave mHTT-CaM PPI inh 17.5 and Pf apPOL inh -6.9.
For CCCNc1cc(N2CCCC(CCC(=O)N(C)CCc3ccncc3)C2)ncn1 (stereo unspecified) the results were mHTT-CaM PPI inh 2.6 and Pf apPOL inh -5.4.
For CCOC1=CC(=Cc2c(N)n3nc(COc4ccccc4)sc3nc2=O)C=CC1=O the results were mHTT-CaM PPI inh 31.0 and Pf apPOL inh -0.5.
C#CCNC(=O)C1CC(=O)N(Cc2ccccc2OC)C1 (stereo unspecified) was read as mHTT-CaM PPI inh -7.0 and Pf apPOL inh -5.0.
Screening O=[N+]([O-])c1ccccc1NN=C1CCCC1 returned mHTT-CaM PPI inh 57.7*.
Screening COc1ccccc1-n1cc(-c2ccccc2)nc1SCC(=O)Nc1ccc(F)cc1 returned mHTT-CaM PPI inh 57.0* and Pf apPOL inh 1.4.
COCCc1noc(COC2CCN(C(=O)c3cc(C)[nH]n3)CC2)n1 was read as mHTT-CaM PPI inh -0.6 and Pf apPOL inh -3.3.
COCCn1cc2c3c(cccc31)CN(C(=O)c1cccc(F)c1)CC2 was read as mHTT-CaM PPI inh 53.9* and Pf apPOL inh -0.9.
For O=C(NCc1n[nH]c(=O)c2ccccc12)c1cc(-c2ccco2)[nH]n1 the results were mHTT-CaM PPI inh 30.7 and Pf apPOL inh 77.6*.
Screening Cn1nc(COc2ccccc2)c2c1CCN(Cc1ccco1)C2 returned mHTT-CaM PPI inh 14.3 and Pf apPOL inh 2.7.
`COc1ccc(C(=O)N2CCC3(CC2)NC(=O)N(Cc2cccc(Cl)c2)C3=O)c(C)c1` gave mHTT-CaM PPI inh 27.1 and Pf apPOL inh -6.0.
For N=C1S/C(=C\c2ccccc2)C(=O)N1c1ccc(F)cc1 the results were mHTT-CaM PPI inh 0.0 and Pf apPOL inh 1.6.
COC(=O)c1ccc(NC(=O)C(=O)NCc2ccc3c(c2)OCO3)cc1 was read as mHTT-CaM PPI inh -11.5 and Pf apPOL inh -2.7.
